# In PubChem BioAssay:
# Some of the results follow. Calls of active or inactive are those of the source. Unless noted, no rule for the calls is given here.
# Assays:
# [1] = activators of apoptotic CHOP UPR arm, confirmation, cell-based, CHO-CHOP luciferase reporter, single concentration (AID 463112; in the data active = activation above about 33%;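 also: 0% = DMSO wells and 100% = tunicamycin 10 µg/mL wells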); conditions: CHO-CHOP cells, CHOP-luciferase reporter luminescence; at 10 µM; stronger effect = higher value; percent of tunicamycin response, DMSO as zero
# [2] = Apaf-1 inhibitors, single-dose retest, confirmation, biochemical, fluorescence, DEVD-Rh110, 20 µM (AID 504614;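 active = mean inhibition of at least 40% at 20 µM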;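 also: plate controls were DMSO wells for no effect and DEVD-CHO caspase inhibitor control wells for full effect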); conditions: reconstituted apoptosome, caspase-3 DEVD-Rh110 fluorescence; at 20 µM; stronger effect = higher value
# [3] = Rh110 fluorescence interference by putative Apaf-1 inhibitors, confirmation, artefact control for Apaf-1 inhibitor project, biochemical, 20 µM (AID 504615;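 active = signal rise of 40% or more at 20 µM, treated as a fluorescence artifact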); conditions: quenched caspase reaction, at 20 µM, stronger effect = higher value
# [4] = inhibition of Brca1/Bard1 split-luciferase complementation, confirmation, counter-screen for Mdm2/MdmX interaction inhibitor project, luminescence, single concentration (AID 504668); conditions: Brca1/Bard1 bimolecular luciferase complementation counterscreen, at 8 µM, stronger effect = higher value
# [5] = PMA/ionomycin-induced NF-kB reporter inhibitors, Jurkat retest, confirmation, T-cell NF-kB inhibitor project, cell-based, luminescence, single concentration (AID 435020;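 active = inhibition reaching about 45% at 4 µM in either replicate, limit read from the data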;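 also: plate controls were PMA/ionomycin stimulated DMSO wells for no effect and unstimulated DMSO wells for full effect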); conditions: Jurkat NF-kB luciferase, 16 h, at 4 µM, stronger effect = higher value
# [6] = target: Protein Mdm4 (Homo sapiens) + E3 ubiquitin-protein ligase Mdm2 (Homo sapiens) (UniProt O15151+Q00987); assay: retested Mdm2-MdmX interaction blockers, confirmation, cell-based, luminescence, single concentration, set 2 (AID 504601;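 active = mean inhibition of the luminescence signal across two replicates at or above 26 percent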); conditions: SaOS-2 split-luciferase Mdm2/MdmX complementation, at 8 µM, stronger effect = higher value
# [7] = HIF-2a reporter inhibitor retest, confirmation, luminescence, 786-0 RCC cells (AID 651580;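 active = mean inhibition across four replicates of at least 40 percent at the single tested concentration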); conditions: HIF-2a luciferase reporter luminescence, overnight, at 18.8 µM, stronger effect = higher value
# [8] = HIF-1a luciferase reporter signal reduction – MiaPaCa-2 cells, single concentration, counter-screen for HIF-2a inhibitor project, confirmation (AID 651589;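 active = mean inhibition of the reporter signal across four replicates at the single tested dose of 50% or more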); conditions: MiaPaCa-2 HIF-1a luciferase reporter, desferoxamine, overnight; at 18.8 µM; stronger effect = higher value
# [9] = target: Tumor necrosis factor receptor superfamily member 10B (Homo sapiens) (UniProt O14763); assay: caspase-8 TRAIL sensitization, hit retest, confirmation, cell-based, NB7+caspase-8, with/without TRAIL, luminescence panel (AID 651596; in the data active = activity above about 50%); conditions: NB7 neuroblastoma + caspase-8, TRAIL sensitization, luminescence viability, with TRAIL, mean of runs, at 10 µM, stronger effect = higher value
# [10] = as above; conditions: NB7 neuroblastoma + caspase-8, without TRAIL, luminescence viability, without TRAIL, mean of runs, at 10 µM
# [11] = cytotoxicity in PPC-1 cells, confirmation, cytotoxicity control for TRAIL apoptosis potentiator project, cell-based, ATP content luminescence (AID 1447;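 active = reconfirmed compounds whose average cytotoxicity reaches 50% or more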;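 also: 0% = DMSO-treated cells and 100% = wells holding medium but no cells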); conditions: PPC-1 viability, ATPlite luminescence, overnight; at 5 µM; stronger effect = higher value
# [12] = target: Sentrin-specific protease 8 (Homo sapiens) (UniProt Q96LD8); assay: SENP8 protease inhibitors, retest, confirmation, biochemical, luminescence, single concentration (AID 488912;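 active = mean inhibition across replicates above about 50%, limit read from the data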); conditions: Recombinant SENP8, Z-RLRGG-aminoluciferin luminescence, 60 min; at 12.5 µM; stronger effect = higher value
# [13] = target: Sentrin-specific protease 6 (Homo sapiens) (UniProt Q9GZR1); assay: SENP6 protease inhibitors, confirmation, biochemical, luminescence, single concentration (AID 488915;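 active = mean inhibition above about 50% in the one-dose retest, limit read from the data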); conditions: recombinant SENP6, Z-RLRGG-aminoluciferin luminescence; at 12.5 µM; stronger effect = higher value
# [14] = target: Sentrin-specific protease 7 (Homo sapiens) (UniProt Q9BQF6); assay: SENP7 protease inhibitors, retest, confirmation, biochemical, luminescence, single concentration (AID 488917;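 active = mean inhibition above about 50% in the one-dose retest, limit read from the data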); conditions: recombinant SENP7, Z-RLRGG-aminoluciferin luminescence, 40 min; at 12.5 µM; stronger effect = higher value
# Caspase-3 (Homo sapiens) = Caspase-3 (Homo sapiens) (UniProt P42574); assay: caspase-3 protease inhibitors, confirmation, selectivity assay for SENP inhibitor project, biochemical, single concentration (AID 488918;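 active = mean inhibition above about 50%, limit read from the data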;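 also: plate controls were enzyme with DMSO for no effect and wells without caspase-3 for full effect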); conditions: purified caspase-3, Z-DEVD-aminoluciferin luminescence, 60 min; at 12.5 µM; stronger effect = higher value
# [15] = luciferase luminescence interference by compounds, confirmation, artefact control for SENP inhibitor project, biochemical, single concentration, SENP8 reaction pre-completed (AID 488919;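 active = mean inhibition above about 50% when retested at one dose, limit read from the data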;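 also: plate controls were DMSO wells with completed reaction for no effect and substrate without enzyme for full effect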); conditions: Pre-incubated SENP8/Z-RLRGG-aminoluciferin, at 12.5 µM, stronger effect = higher value
# [16] = Peg3 promoter reporter inhibitors, retest, confirmation, cell-based, HeLa, luciferase reporter, single concentration (AID 602417;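 active = at 20 µM dose, 40% or more inhibition averaged across four replicates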); conditions: HeLa PEG-Prom luciferase reporter, luminescence, overnight; at 20 µM; stronger effect = higher value
# PEG-3 [17] = target: PEG-3 (UniProt Q6IN02); assay: Peg3 promoter luciferase inhibitors, potency, dose response, cell-based, HeLa, CREF/GAPDH counter-screen panel (AID 624167); conditions: HeLa PEG-Prom luciferase reporter, overnight, CREF/GAPDH counter-screens; run 1, dose range 1, at 100 µM (top of the series)
# PEG-3 [18] = target: PEG-3 (UniProt Q6IN02); assay: as above; conditions: HeLa PEG-Prom luciferase reporter, overnight, CREF/GAPDH counter-screens; run 2, dose range 1, at 100 µM (top of the series)
# [19] = fluorescence interference of Apaf-1 inhibitor hits, dose response, artefact control for Apaf-1 inhibitor project (AID 588538); conditions: fluorescence interference counterscreen, Apaf-1 assay format
# [20] = target: Carboxy-terminal domain RNA polymerase II polypeptide A small phosphatase 1 (Homo sapiens) (UniProt Q9GZU7); assay: Scp-1 binding by thermal shift, confirmation, orthogonal assay for Scp-1 inhibitor project, biophysical, differential scanning fluorimetry (AID 540329;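 active = substances whose mean melting-temperature shift, as a percentage of the reference inhibitor's shift, reaches about 5.3%, limit read from the data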;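 also: 0% = Tm of DMSO wells and 100% = Tm with sodium orthovanadate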); conditions: Recombinant SCP1, Sypro Orange thermal shift Tm; at 40 µM; stronger effect = higher value
# [21] = inhibitors of PAF-induced NF-kB signaling, retest, confirmation, cell-based, GFP fluorescence, single concentration (AID 602472; in the data active = inhibition above about 40%;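 also: stimulus PAF is a Pseudomonas aeruginosa filtrate and not platelet activating factor; plate controls were DMSO wells with stimulus for no effect and unstimulated DMSO wells for full effect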); conditions: KKLEB CF airway cells, overnight, at 5 µM, stronger effect = higher value
# PEG-3, sequence (Q6IN02 whole entry, looked up): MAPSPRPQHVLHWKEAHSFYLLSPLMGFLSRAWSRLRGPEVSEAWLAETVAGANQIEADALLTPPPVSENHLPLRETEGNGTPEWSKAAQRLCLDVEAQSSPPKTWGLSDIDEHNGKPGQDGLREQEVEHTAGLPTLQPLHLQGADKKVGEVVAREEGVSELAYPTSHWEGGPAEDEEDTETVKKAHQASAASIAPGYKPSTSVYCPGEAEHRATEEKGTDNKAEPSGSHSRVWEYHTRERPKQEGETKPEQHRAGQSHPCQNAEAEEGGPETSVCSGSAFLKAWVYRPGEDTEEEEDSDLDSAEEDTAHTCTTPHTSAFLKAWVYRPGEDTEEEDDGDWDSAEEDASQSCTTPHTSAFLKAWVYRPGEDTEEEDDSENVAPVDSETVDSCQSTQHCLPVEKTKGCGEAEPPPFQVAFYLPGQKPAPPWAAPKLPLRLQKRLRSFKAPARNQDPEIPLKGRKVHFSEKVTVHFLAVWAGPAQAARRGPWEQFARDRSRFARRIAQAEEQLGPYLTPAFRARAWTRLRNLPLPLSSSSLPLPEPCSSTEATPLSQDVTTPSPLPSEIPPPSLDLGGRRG
# Tumor necrosis factor receptor superfamily member 10B (Homo sapiens), sequence (O14763 whole entry, looked up): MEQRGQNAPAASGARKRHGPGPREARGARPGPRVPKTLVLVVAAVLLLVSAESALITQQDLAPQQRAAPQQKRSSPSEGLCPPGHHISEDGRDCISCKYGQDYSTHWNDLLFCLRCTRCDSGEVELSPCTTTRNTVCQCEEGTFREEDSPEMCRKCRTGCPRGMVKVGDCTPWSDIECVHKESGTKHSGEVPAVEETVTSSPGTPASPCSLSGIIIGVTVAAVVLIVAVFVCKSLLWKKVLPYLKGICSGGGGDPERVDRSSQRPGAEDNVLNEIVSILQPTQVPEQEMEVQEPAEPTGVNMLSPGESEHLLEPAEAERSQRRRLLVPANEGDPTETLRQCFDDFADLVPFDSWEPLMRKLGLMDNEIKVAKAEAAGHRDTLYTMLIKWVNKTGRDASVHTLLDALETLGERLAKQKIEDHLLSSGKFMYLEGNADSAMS
# Sentrin-specific protease 8 (Homo sapiens), sequence (Q96LD8 whole entry, looked up): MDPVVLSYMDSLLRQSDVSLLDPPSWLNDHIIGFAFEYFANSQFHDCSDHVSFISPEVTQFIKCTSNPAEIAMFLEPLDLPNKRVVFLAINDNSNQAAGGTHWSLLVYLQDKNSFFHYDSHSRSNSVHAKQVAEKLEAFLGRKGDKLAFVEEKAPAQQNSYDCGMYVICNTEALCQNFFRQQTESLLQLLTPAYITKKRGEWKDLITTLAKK
# Caspase-3 (Homo sapiens), sequence (P42574 28-227 limits assumed): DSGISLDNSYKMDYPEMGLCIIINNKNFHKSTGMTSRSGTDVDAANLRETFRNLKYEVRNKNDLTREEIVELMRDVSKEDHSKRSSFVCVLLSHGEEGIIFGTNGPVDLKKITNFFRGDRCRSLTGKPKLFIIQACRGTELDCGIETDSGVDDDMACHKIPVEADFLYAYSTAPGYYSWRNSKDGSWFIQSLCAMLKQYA
# Sentrin-specific protease 6 (Homo sapiens), sequence (Q9GZR1 628-1112 limits assumed): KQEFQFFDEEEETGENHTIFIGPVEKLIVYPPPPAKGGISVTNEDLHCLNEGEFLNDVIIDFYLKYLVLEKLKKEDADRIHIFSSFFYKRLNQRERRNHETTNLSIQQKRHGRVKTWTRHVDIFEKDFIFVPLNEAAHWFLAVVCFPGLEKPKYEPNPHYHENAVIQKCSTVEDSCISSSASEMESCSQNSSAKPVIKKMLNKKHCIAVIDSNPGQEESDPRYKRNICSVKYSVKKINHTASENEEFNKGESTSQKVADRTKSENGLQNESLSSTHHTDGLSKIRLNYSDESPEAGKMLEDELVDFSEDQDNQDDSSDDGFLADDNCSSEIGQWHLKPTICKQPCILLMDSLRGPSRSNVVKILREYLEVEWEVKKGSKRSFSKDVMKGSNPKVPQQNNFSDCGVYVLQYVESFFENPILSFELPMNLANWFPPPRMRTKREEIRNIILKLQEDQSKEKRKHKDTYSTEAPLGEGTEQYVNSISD
# Sentrin-specific protease 7 (Homo sapiens), sequence (Q9BQF6 706-1050 limits assumed): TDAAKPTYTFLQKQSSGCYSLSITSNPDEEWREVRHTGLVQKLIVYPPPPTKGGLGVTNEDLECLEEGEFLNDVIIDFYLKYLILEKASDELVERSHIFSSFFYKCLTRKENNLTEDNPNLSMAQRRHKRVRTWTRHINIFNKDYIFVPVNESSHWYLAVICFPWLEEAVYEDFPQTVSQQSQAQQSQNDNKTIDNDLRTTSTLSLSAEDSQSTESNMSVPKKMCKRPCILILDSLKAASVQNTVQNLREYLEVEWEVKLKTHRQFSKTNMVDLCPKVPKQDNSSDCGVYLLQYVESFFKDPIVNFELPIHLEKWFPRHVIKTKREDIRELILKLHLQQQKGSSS
# Protein Mdm4 (Homo sapiens) + E3 ubiquitin-protein ligase Mdm2 (Homo sapiens), sequence (O15151 whole entry, looked up): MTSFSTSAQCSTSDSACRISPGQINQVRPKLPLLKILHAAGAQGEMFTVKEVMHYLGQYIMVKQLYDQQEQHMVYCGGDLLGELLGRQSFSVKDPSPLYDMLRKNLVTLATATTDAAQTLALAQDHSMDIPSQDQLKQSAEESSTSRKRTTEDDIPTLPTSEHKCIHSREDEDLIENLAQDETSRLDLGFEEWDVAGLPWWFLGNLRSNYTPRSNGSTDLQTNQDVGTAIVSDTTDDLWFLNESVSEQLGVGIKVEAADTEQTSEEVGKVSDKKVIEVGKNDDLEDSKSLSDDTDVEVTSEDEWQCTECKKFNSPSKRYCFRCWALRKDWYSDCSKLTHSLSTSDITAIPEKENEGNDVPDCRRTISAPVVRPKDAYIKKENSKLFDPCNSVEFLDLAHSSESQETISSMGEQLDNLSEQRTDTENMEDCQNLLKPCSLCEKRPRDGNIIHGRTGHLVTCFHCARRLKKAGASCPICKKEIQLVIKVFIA
# Protein Mdm4 (Homo sapiens) + E3 ubiquitin-protein ligase Mdm2 (Homo sapiens), sequence (Q00987 whole entry, looked up): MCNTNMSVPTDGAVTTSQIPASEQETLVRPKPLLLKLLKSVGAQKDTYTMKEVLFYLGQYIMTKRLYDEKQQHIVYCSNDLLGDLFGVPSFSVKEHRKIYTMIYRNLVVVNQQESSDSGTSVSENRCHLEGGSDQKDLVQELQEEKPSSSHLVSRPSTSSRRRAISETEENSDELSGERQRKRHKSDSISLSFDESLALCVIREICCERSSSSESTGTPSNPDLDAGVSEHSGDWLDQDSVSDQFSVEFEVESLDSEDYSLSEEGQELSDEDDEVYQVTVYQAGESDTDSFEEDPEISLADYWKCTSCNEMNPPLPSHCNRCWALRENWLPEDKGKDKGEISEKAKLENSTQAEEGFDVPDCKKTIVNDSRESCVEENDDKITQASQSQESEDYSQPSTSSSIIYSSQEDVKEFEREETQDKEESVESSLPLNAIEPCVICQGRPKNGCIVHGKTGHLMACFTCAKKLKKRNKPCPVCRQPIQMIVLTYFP
# Carboxy-terminal domain RNA polymerase II polypeptide A small phosphatase 1 (Homo sapiens), sequence (Q9GZU7 76-261 limits assumed): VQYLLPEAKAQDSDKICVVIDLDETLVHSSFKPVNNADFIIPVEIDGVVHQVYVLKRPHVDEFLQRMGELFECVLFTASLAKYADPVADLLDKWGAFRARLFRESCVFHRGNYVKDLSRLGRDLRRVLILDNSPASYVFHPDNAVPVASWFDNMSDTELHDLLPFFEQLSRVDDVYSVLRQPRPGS
compound,measurement,setting,value
O=C1NC(=O)N(CCc2ccc(F)cc2)C(=O)/C1=C/C=C/c1ccccc1,activation,[1],90.1% (active)
CNCC(O)c1cc(F)c(OCc2ccccc2)c(OCc2ccccc2)c1F (stereo not drawn),inhibition,[2],12.9% (inactive)
same,activation (fluorescence interference),[3],12.9% (inactive)
C[C@@H]1O[C@@H](O[C@H]2C[C@@H](O)[C@]3(CO)[C@@H]4C(CC[C@]3(O)C2)[C@@]2(O)CC[C@H](C3COC(=O)C3)[C@@]2(C)C[C@H]4O)[C@H](O)[C@H](O)[C@H]1O (stereo partly drawn),inhibition,[4],24.4% (active)
CCOc1ccc(-c2cc(C)[n+](CCc3ccc(OC)c(OC)c3)c(-c3ccc(OCC)cc3)c2)cc1,inhibition,[4],35.8% (active)
Cc1cccc(-n2c(O)c(/C=C3/C(c4ccccc4)=Nc4ccccc43)c(=O)[nH]c2=O)c1,inhibition,[4],35.8% (active)
C[C@]12CC[C@H](O)C[C@H]1CC[C@@H]1C2CC[C@]2(C)[C@@H](C3=CC(=O)OC3)[C@@H](O)C[C@]12O (stereo partly drawn),inhibition,[5],-17.1% (inactive)
Cc1cc2ccccn2c1C(C[N+](=O)[O-])c1c(F)cccc1Cl (stereo not drawn),inhibition,[5],6.25% (inactive)
same,inhibition,[6],33% (active)
same,inhibition,[4],29.6% (active)
COc1cc2c3c(c1OC)Oc1ccc(cc1)C[C@H]1c4c(cc(OC)c(OC)c4Oc4ccc(cc4)C[C@@H]3N(C)CC2)CCN1C,inhibition,[4],35.2% (active)
COc1cc2c3cc1Oc1c(OC)c(OC)cc4c1[C@H](Cc1ccc(cc1)Oc1cc(ccc1O)C[C@H]3N(C)CC2)N(C)CC4,inhibition,[4],29.8% (active)
CCCCCCCCCCCCn1ccc(=N)cc1,inhibition,[5],80.3% (active)
same,inhibition,[6],103% (active)
same,inhibition,[2],32% (inactive)
same,activation (fluorescence interference),[3],3.55% (inactive)
same,inhibition,[7],64% (active)
same,inhibition,[8],106% (active)
same,activity,[9],92.9%
same,activity,[10],80%
C/C=C(\C)C(=O)OC1C(C)=C2C(C1OC(=O)CCCCC)C(C)(OC(C)=O)CC(OC(=O)CCC)C1(O)C2OC(=O)C1(C)O (stereo not drawn),inhibition,[4],24.1% (active)
CCOC(=O)c1ccc(-[n+]2c(-c3ccccc3)cc(-c3ccccc3)cc2-c2ccccc2)cc1,inhibition,[4],23.6% (active)
COc1ccc2c(c1)/C(=C/c1cnc[nH]1)C(=O)N2,inhibition,[4],32.2% (active)
C[C@]12CC[C@H]3[C@@H](CC[C@]4(O)C[C@@H](O)CC[C@]34C=O)[C@@]1(O)CC[C@@H]2C1=CC(=O)OC1,inhibition,[4],28% (active)
CCOC(=O)c1c(N)n(Cc2ccccc2)c2nc3ccccc3nc12,inhibition,[2],12.5% (inactive)
same,activation (fluorescence interference),[3],5.83% (inactive)
O=Cc1cn(Cc2ccc(F)cc2Cl)c2ccccc12,inhibition,[4],35.1% (active)
CCc1nc2ccccc2c(=O)n1-c1cccc(OC)c1,cytotoxicity,[11],-11.4% (inactive)
C/C(=N/O)c1ccc2ccc3ccccc3c2c1,inhibition,[12],64.6% (active)
same,inhibition,[13],61.5% (active)
same,inhibition,[14],79.5% (active)
same,inhibition,Caspase-3 (Homo sapiens),19.2% (inactive)
same,inhibition,[15],30.7% (inactive)
CC(Cc1ccccc1)NCCC(c1ccccc1)c1ccccc1 (stereo not drawn),inhibition,[2],12.8% (inactive)
same,activation (fluorescence interference),[3],7.45% (inactive)
same,inhibition,[16],87.6% (active)
same,inhibition,PEG-3 [17],98%
same,inhibition,PEG-3 [18],98.9%
CCn1nc(-c2ccccc2)nc2c(=O)n(C)c(=O)nc1-2,inhibition,[4],23.3% (active)
c1ccc2c(N3CCNCC3)nsc2c1,inhibition,[4],29.6% (active)
Cc1cc(O)c2c(c1)C(=O)C13C(=C2O)C(=O)[C@H]2[C@@H](O)[C@@H]1[C@H]1[C@H](O)[C@@H]3C(=O)C3=C(O)c4c(O)cc(C)cc4C(=O)C312 (stereo partly drawn),inhibition,[4],29.6% (active)
CCCCCn1c(=O)c(C(=O)Nc2c(C)n(C)n(-c3ccccc3)c2=O)c(O)c2ccccc21,inhibition,[2],42.9% (active)
same,activation (fluorescence interference),[3],-2.75% (inactive)
same,IC50,[19],> 100 µM (inactive)
C[C@@H]1O[C@@H](O[C@H]2C[C@@H](O)[C@]3(CO)[C@H]4[C@H](O)C[C@]5(C)[C@@H](C6COC(=O)C6)CC[C@]5(O)[C@@H]4CC[C@]3(O)C2)[C@H](O)[C@H](O)[C@H]1O (stereo partly drawn),inhibition,[4],26.8% (active)
Cn1c(NN=O)nc2ccccc21,inhibition,[4],35.8% (active)
N#CC(C#N)=NNc1ccc(-n2ccc(C(F)(F)F)n2)cc1,inhibition,[4],31.2% (active)
CCOc1ccc(-c2cc(C)[n+](CCN(CC)CC)c(-c3ccc(OCC)cc3)c2)cc1,inhibition,[5],21.7% (inactive)
same,activity,[9],62.5%
same,activity,[10],59.2%
Brc1ccc2c(c1)C(OC1CN3CCC1CC3)c1ccccc1CS2 (stereo not drawn),inhibition,[4],33.8% (active)
COc1cccc(-c2nc3ccc(N4CCN(C)CC4)cc3[nH]2)c1,cytotoxicity,[11],82.3% (active)
same,inhibition,[12],74.8% (active)
same,inhibition,[13],67.2% (active)
same,inhibition,[14],88.2% (active)
same,inhibition,Caspase-3 (Homo sapiens),87% (active)
same,inhibition,[15],25.4% (inactive)
same,activity,[9],90.4%
same,activity,[10],87.8%
Clc1ccc(C(c2ccc(Cl)cc2)n2cc[n+](CC(OCc3ccc(Cl)cc3Cl)c3ccc(Cl)cc3Cl)c2)cc1 (stereo not drawn),inhibition,[4],28.6% (active)
COc1cc2c(cc1OC)-c1c(OC)c(OC)c(OC)c3ccnc(c13)C2=O,inhibition,[4],23.6% (active)
CC(C)c1oc(=O)cc2c1[C@@H](O)[C@H]1OC(=O)[C@@]3(C)C[C@@H](O)[C@@H](O)[C@@]2(C)C13 (stereo partly drawn),inhibition,[4],29.6% (active)
CCn1nc(/C=C/c2ccccc2)nc2c(=O)n(C)c(=O)nc1-2,inhibition,[4],24.6% (active)
O=[N+]([O-])c1ccc(NC2CCN(Cc3ccccc3)CC2)c2ccncc12,inhibition,PEG-3 [17],102%
same,inhibition,PEG-3 [18],99%
Fc1ccc(C(OCCN2CCN(CCCc3ccccc3)CC2)c2ccc(F)cc2)cc1,inhibition,[4],30.4% (active)
Cc1ccc(C)c(NP(=O)(Oc2ccccc2)Oc2ccccc2)c1,inhibition,PEG-3 [17],88.2%
same,inhibition,PEG-3 [18],96.7%
CN(C)c1ccc(-[n+]2c(-c3ccccc3)cc(-c3ccccc3)cc2-c2ccccc2)cc1,inhibition,[4],23.3% (active)
O=C(O)CCn1cc(C=C2C(=O)NC(=S)NC2=O)c(-c2cccc(Br)c2)n1,thermal shift relative to vanadate control,[20],-19.9% (inactive)
CC(=CCOc1ccc2ccc(=O)oc2c1)C1=CC(=O)C(C)(C)O1,inhibition,[21],-46% (inactive)
same,inhibition,[7],44.2% (active)
same,inhibition,[8],90.3% (active)
